ASM inhibitor = blocks human secretory acid sphingomyelinase | P17405 | placental ASM, HMU-PC fluorogenic substrate, 60 min | Potency, µM (titrated, usually from 57.5 µM), without a hit: at the top dose activity change, negative = inhibition, usual class: inhibitors | actives 0.006% (n = 340,000); note: potency is the fitted concentration of half-maximal effect
Target sequence (P17405 47-631 limits assumed): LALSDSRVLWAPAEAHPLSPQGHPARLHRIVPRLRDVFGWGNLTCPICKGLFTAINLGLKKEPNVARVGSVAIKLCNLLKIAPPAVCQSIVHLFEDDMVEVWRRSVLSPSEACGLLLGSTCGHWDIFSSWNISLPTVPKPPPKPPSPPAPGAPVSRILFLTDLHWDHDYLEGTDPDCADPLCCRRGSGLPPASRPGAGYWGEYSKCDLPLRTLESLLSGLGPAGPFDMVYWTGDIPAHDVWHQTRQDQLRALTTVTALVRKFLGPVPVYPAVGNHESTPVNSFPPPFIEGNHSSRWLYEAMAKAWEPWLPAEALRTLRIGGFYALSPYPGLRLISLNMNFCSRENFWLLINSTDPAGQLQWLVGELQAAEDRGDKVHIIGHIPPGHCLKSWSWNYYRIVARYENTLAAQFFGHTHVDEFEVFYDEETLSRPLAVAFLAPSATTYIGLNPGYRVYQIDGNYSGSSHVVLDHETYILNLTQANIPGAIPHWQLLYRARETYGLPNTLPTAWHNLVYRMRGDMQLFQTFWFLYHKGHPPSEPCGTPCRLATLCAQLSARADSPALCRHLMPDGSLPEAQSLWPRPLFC
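Steps: dispense placental human ASM, pin compound, wait 10 min at room temperature, add HMU-PC0 substrate at 9 uM final, incubate 60 min at 37 °C, add stop solution raising pH to 10, read fluorescence.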
KB-3-1 tox = KB-3-1 parental cell cytotoxicity. Potency, µM (series often up to 46.1 µM), hits mostly cytotoxic. AID 1347075. actives 1.4% (n = 400,000). KB-3-1 viability, CellTiter-Glo ATP luminescence, 72 h; note: potency is the fitted concentration of half-maximal effect; % is set by controls: 0 for no effect and ±100 for the full control effect; nearly all actives have a fitted effect of over 60% in size
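Screening of KB-3-1 cells (DMEM, 10% FBS, phenol-red free) ran from lowest to highest compound concentration; after 72 h at 37 °C viability was read luminescently and curves fitted.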
MCF10A rerep = inducers of DNA re-replication in MCF 10A breast cells; Potency, µM (series often up to 46.1 µM), for the others: at the top dose activity, positive = re-replication, usual class: activators; AID 624296; MCF 10A DNA re-replication, Hoechst nuclear intensity, 48 h; actives 2.9% (n = 350,000); note: potency is the fitted concentration of half-maximal effect; % of control where 0% means no effect; nearly all actives have a fitted effect of over 50% in size
Giardia killer = Giardia lamblia killing; Giardia lamblia trophozoite viability; AID 540267; actives 0.15% (n = 340,000); activity change, % at 7.66 µM, hits read low; in the data active = activity change below about -80%; inconclusive = between about -30% and that limit;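 note: parasites exposed to compound for two days anaerobically before the ATP read; % is set by controls: 0 for no effect and ±100 for the full control effect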
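Killing of trophozoites was scored by loss of ATP luminescence after a 48 hrs anaerobic exposure to compounds at 37 deg C, using 100 cells per well.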
KB-V1 cytotox = KB-V1 MDR subline cytotoxicity; KB-V1 MDR cells viability, CellTiter-Glo, 72 h; Potency, µM (series often up to 46.1 µM), most hits filed as cytotoxic; actives 3.4% (n = 400,000); AID 1347076; note: potency is the fitted concentration of half-maximal effect; % is set by controls: 0 for no effect and ±100 for the full control effect; nearly all actives have a fitted effect of over 60% in size
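Following 72 h at 37 degrees C with compound, KB-V1 cell viability was read by CellTiter-Glo luminescence, medium being phenol-red-free DMEM plus 10% FBS; concentration-response parameters came from normalized, curve-fitted qHTS data.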
SW480 rereplic = DNA re-replication induction in SW480 cells; SW480 DNA re-replication, Hoechst DNA content imaging, 48 h; Potency, µM (titrated, usually from 46.1 µM), for inactives: at the top dose re-replication activation, hits mostly activators; actives 1.8% (n = 340,000); note: potency is the fitted concentration of half-maximal effect; % of control where 0% means no effect; nearly all actives have a fitted effect of over 55% in size
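SW480 cells exposed to compounds for 48 hr at 37 C, 5% CO2, then Hoechst-stained 40 min. Nuclear DNA content imaged by fluorescence scanning (405 nm excitation, 500-530 nm emission); re-replication scored as increased high-intensity nuclei.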
* hit, by the source's call; i = inactive; u = inconclusive; x = no result given; [ ] = remark or other dose. A selection: hits, their analogues and other compounds. The true share with any hit is near 6.9%. Unless noted, calls come from the whole dose curve; as a rule, active = well fitted curve in the direction sought with a large enough effect; inconclusive = small, poorly fitted or top-dose-only effect, or another doubt; inactive = no such curve, though single readings can be large; an effect the other way counts as inactive or inconclusive.

SMILES | ASM inhibitor | KB-3-1 tox | MCF10A rerep | Giardia killer | KB-V1 cytotox | SW480 rereplic
Cc1ccc(Oc2ccc(C(=O)NCc3ccncc3)cc2)cc1 | -6% | i | 2% | 44 | 21µM* | 2%
CCCCCCCCCC[n+]1cc(Br)cc(Br)c1 | x | u | x | x | i | x
O=[N+]([O-])/C(Cl)=C(/NCCO)C(Cl)=C(Cl)Cl | -1% | i | 2% | -100* | u | -2%
CCOc1cccc(C(=O)Nc2ccc(-c3nc4cc(C)cc(C)c4o3)cc2)c1 | x | i | x | x | i | x
O=S(=O)(c1ccc2nc(Cc3cccc(C(F)(F)F)c3)[nH]c2c1)N1CCOCC1 | -1% | i | 2.9µM* | -5 | i | u
COc1ccc2c(c1)c(C)cc[n+]2Cc1ccccc1 | 47% | 8.2µM* | 0% | -14 | i | -12%
O=C1NC(Cc2ccc(O)cc2)c2nc3cc(F)ccc3c(=O)n2-c2cc3ccccc3cc21 (configuration not stated) | x | 15µM* | x | x | u | x
S=C1NC(c2ccccc2)=NCN1c1ccc(Cl)cc1 | -1% | i | 1% | -11 | i | 0%
O=C(CN1C(=O)C2(SCC(=O)N2c2ccc(Cl)cc2)c2ccccc21)NCCc1ccccc1 (configuration not stated) | x | i | x | x | i | x
CCCSc1ccc(-c2nn(-c3ccccc3)cc2/C=C(/C#N)C(=O)NCCCOC)cc1 | 8% | i | 9% | 3 | u | 4.1µM*
Cc1ccc(-c2cc(C(=O)NCCCN3CCOCC3)c3ccc(Cl)c(C)c3n2)cc1 | u | i | u | -14 | i | 21µM*
O=C(N1CCOCC1)N1CCCC(c2nc(-c3cccs3)no2)C1 (configuration not stated) | 4% | i | 2% | 7 | 15µM* | -3%
CC(=O)N1CCc2c(sc3c2c(=O)n(-c2ccc(C)cc2)c(=O)n3Cc2c(F)cccc2Cl)C1 | x | i | x | x | i | x
COc1ccc(Br)cc1/C=N/Nc1cccc(C(=O)O)c1 | -2% | i | 25% | 4 | i | -6%
O=C(N/N=C/C1=Cc2ccccc2OC1)c1ccncc1 | 37% | i | u | 16 | i | 18µM*
COc1ccc(N2CCN(C(c3cccc(OC)c3OC)c3nnnn3C3CCCC3)CC2)cc1 (configuration not stated) | -6% | i | u | 8 | i | 13µM*
COCCNc1ncnc2c1ncn2[C@H]1CN(Cc2ccc(F)cc2)C[C@@H](CO)O1 | x | i | x | x | i | x
COc1ccc(/C=N/N(C)C2=NS(=O)(=O)c3ccccc32)cc1 | 415% | i | 4% | 6 | i | 0%
O=C(OCc1ccc(Br)cc1)c1cc([N+](=O)[O-])ccc1N1CCOCC1 | x | 5.8µM* | x | x | 1.3µM* | x
Cc1ccc(-n2ncc3c(Nc4ccc(Oc5ccccc5)cc4)ncnc32)c(C)c1 | x | i | x | x | i | x
CCc1cccc(CC)c1NC(=O)c1c(C)oc2ccc(O)c(CN3CCOCC3)c12 | x | i | x | x | i | x
CC(=O)N1CCN(c2ccc(NC(=S)NC(=O)c3ccccc3)cc2)CC1 | 5% | i | u | -5 | 3.7µM* | -74%
CCOC(=O)CSc1nc2cc(OC)c(OC)cc2cc1C#N | x | u | x | 17 | u | x
COc1ccc(/C=N/NC(=O)c2cccnc2)cc1COc1ccc([N+](=O)[O-])c(C)c1 | -14% | 6.5µM* | 2.1µM* | -8 | u | 12µM*
CCn1cc(C(=O)N2CCN(c3cccc(C)c3)C(C)C2)c(=O)c2cc(S(=O)(=O)N3CCOCC3)ccc21 (configuration not stated) | x | i | x | x | i | x
SMILES | ASM inhibitor | KB-3-1 tox | MCF10A rerep | Giardia killer | KB-V1 cytotox | SW480 rereplic
Cc1ccn2c(=O)nc(SCC(=O)Nc3cccc4ccccc34)nc2c1 | -3% | i | u | -14 | i | -38%
CCn1c(=O)cc(SCC(=O)N2CCN(c3cc(C)ccc3C)CC2)c2ccccc21 | x | i | x | x | i | x
O=C(Nc1ccc(Oc2cccnc2)cc1)c1ccccc1F | 4% | u | 2% | -11 | 16µM* | -1%
Cc1c2c(nc3nc4ccccc4n13)CC(C)(C)CC2=O | -2% | i | 3% | -3 | 15µM* | -12%
COc1cccc(-n2c(SCc3cc(=O)oc4cc(O)c(O)cc34)nc3ccccc3c2=O)c1 | -2% | i | u | 8 | i | u
CCNC(=O)[C@@H]1CCCN1C(=O)[C@H](CCCN=C(N)N)NC(=O)[C@H](CC(C)C)NC(=O)[C@@H](Cc1c[nH]c2ccccc12)NC(=O)[C@H](Cc1ccc(O)cc1)NC(=O)[C@H](CO)NC(=O)[C@H](Cc1c[nH]c2ccccc12)NC(=O)[C@H](Cc1cnc[nH]1)NC(=O)[C@@H]1CCC(=O)N1 | x | x | 30µM* | x | x | u
CCCCn1c(=O)c2c(O)cc(=O)oc2c2ccccc21 | 3% | i | -5% | 2 | 4.6µM* | -10%
O=C(O)c1ccc(Nc2nc3ccccc3nc2NS(=O)(=O)c2ccc(F)cc2)cc1 | 144% | i | 23µM* | 0 | i | -15%
NC(=O)COC(=O)c1cccc2c1-c1ccccc1C2=O | -1% | i | -5% | -10 | u | -12%
CCCN(Cc1cc2cc(C)ccc2[nH]c1=O)C(=O)c1cccc(Cl)c1 | x | u | x | x | i | x
C=CCNC(=O)Cc1c(OC)ccc2cc(Br)ccc12 | 3% | u | -1% | -5 | 21µM* | 2%
COc1cc(C(=O)NCC(c2cccs2)N2CCOCC2)ccc1OCc1ccccc1 (configuration not stated) | x | i | x | x | i | x
Cc1ccc(C(=O)N2CCN(c3ccc(NC(=S)NC(=O)c4cccs4)cc3)CC2)cc1 | -3% | u | u | -13 | i | 10µM*
Cc1onc(-c2ccccc2Cl)c1C(=O)N1CCN(C)CC1 | 7% | i | -2% | -11 | i | -15%
C[C@H]1c2cccc(O)c2C(=O)C2C(=O)C3(O)C(=O)C(C(N)=O)C(=O)[C@@H](N(C)C)[C@@H]3[C@@H](O)[C@@H]21 (some centres not stated) | 5% | i | -4% | -1 | i | 6.3µM*
CC(C)OCCCN(C)C1CCN(S(=O)(=O)c2csc(C(N)=O)c2)CC1 | 3% | i | -1% | 15 | u | -9%

Screening results as filed in PubChem BioAssay.
